Shown are actives, neighbours in structure and some others; about 0.41% of the full set was active somewhere.
N370S GC: inhibits or activates N370S mutant glucocerebrosidase; P04062; N370S GC spleen homogenate, 4MU-glucoside fluorescence; Potency, µM (titrated, usually from 59.4 µM), without a hit: at the top dose activity change, negative = inhibition, hits mostly inhibitors; hit rate 0.092% among 330,000; AID 2101;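 further: potency means the concentration at half of the fitted maximal effect; 0% = full enzyme activity and -100% = no enzyme basal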
GAA inh: inhibitors of human lysosomal alpha-glucosidase. Potency, µM (titrated, usually from 76.9 µM), without a hit: top-dose activity change, negative = inhibition, actives largely listed as inhibitors. hit rate 0.005% among 200,000. purified human GAA, 4-MU-alpha-glucoside fluorescence. P10253;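 further: potency means the concentration at half of the fitted maximal effect; plate controls were uninhibited enzyme wells for no effect and no-enzyme background for full effect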
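Activity normalized between no-enzyme (basal) and enzyme-only wells. Conditions: 4 nM human enzyme, 400 uM fluorogenic substrate, citrate/phosphate pH 5.0 with Tween-20, 20 min room temperature, compounds up to 77 uM.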
aGlu spleen mod: inhibits or activates alpha-glucosidase in human spleen homogenate; P10253; human spleen homogenate, 4-MU-alpha-glucoside fluorescence; Potency, µM (highest dose often 79.9 µM), without a hit: top-dose activity change, negative = inhibition, hits mostly inhibitors; hit rate 0.006% among 240,000;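 further: potency means the concentration at half of the fitted maximal effect; 0% = enzyme with vehicle and -100% = no enzyme basal signal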
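AC50 values come from Hill-equation fits of concentration-response data, normalized to no-enzyme and full-activity controls. Enzyme source: 1 ug human spleen homogenate; 1 mM fluorogenic 4-MU glucoside, pH 5.0 citrate buffer, 37 C, 40 min.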
GLA inh pH 4.5: alpha-galactosidase A (human) inhibition, pH 4.5 | P06280 | purified enzyme, 4-MU-alpha-Gal fluorescence, pH 4.5 | activity change, negative = inhibition, % at 105 µM | 230,000 tested, under 10 active;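 further: 0% = full activity with enzyme and -100% = basal without enzyme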
GAA glycogen mod: inhibitors or activators of human alpha-glucosidase glycogen cleavage; P10253; recombinant GAA, glycogen substrate, Amplex Red glucose oxidase fluorescence; Potency, µM (doses to about 76.4 µM), inactives show at the highest dose activity change, negative = inhibition, most hits filed as inhibitors; hit rate 0.38% among 300,000; AID 2100;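 further: potency means the concentration at half of the fitted maximal effect; 0% = full enzyme reaction and -100% = no-enzyme basal signal; the screen sought inhibitors and activators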
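Recombinant human alpha-glucosidase (4 nM final) hydrolysed bovine liver glycogen (30 ug) for 40 min at 37 C in pH 5.0 citrate/phosphate with 0.01% Tween-20. Released glucose detected by glucose oxidase/Amplex Red, Ex 573/Em 610 nm. Compounds up to 77 uM; AC50 from Hill fits.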
GLA spleen mod: alpha-galactosidase A (human) modulation; P06280; human spleen homogenate, 4MU-alpha-Gal fluorescence, 40 min; Potency, µM (top dose mostly 80 µM), for the others: at the highest dose activity change, negative = inhibition, hits mostly inhibitors; hit rate 0.008% among 240,000;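 further: potency means the concentration at half of the fitted maximal effect; 0% = enzyme with vehicle and -100% = no enzyme basal signal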
Target sequence (P06280 32-429 limits assumed): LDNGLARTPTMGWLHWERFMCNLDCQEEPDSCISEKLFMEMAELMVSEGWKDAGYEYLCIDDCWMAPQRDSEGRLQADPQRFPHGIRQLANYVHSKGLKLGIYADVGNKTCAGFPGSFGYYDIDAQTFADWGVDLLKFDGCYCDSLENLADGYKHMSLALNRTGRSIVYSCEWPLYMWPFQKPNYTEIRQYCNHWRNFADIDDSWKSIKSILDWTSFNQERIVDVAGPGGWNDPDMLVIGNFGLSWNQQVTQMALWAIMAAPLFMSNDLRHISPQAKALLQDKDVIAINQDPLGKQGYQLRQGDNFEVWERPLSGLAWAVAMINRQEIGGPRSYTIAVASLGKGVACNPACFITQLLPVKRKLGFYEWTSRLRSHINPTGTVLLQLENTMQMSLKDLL
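Human spleen homogenate (1 ug) as enzyme source, 4-methylumbelliferyl-alpha-D-galactopyranoside 1 mM final, citrate/phosphate pH 5.0 with 0.01% Tween-20. Compounds 40 min at 37C, NaOH/glycine stop; fluorescence Ex 365/Em 440, Hill-fit AC50.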
The depositor's hits bear a star; ! = not active in a repeat; [ ] = dose if it differs, or a comment. The call rests on the fitted dose curve; in most records, active means well fitted curve in the direction sought with a large enough effect; inconclusive means small, poorly fitted or top-dose-only effect, or another doubt; inactive means no such curve, though single readings can be large; an effect the other way counts as inactive or inconclusive.

Results for Cc1cc(C(=O)N/N=C/c2ccc(-c3ccc([N+](=O)[O-])cc3C)o2)n[nH]1 ?
N370S GC: 5%; GAA glycogen mod: 4%[76.3 µM]

What do the screens show for `CN(C)c1ccc(N/C=C/C(=O)c2ccco2)cc1`?
N370S GC: 4%[12.8 µM]; GAA inh: 5%; aGlu spleen mod: 2%; GLA inh pH 4.5: -5; GAA glycogen mod: 13µM*; GLA spleen mod: 1%

What do the screens show for `COCCNC(=S)Nc1cc(OC)c(NC(=O)c2ccco2)cc1OC`?
N370S GC: 1%; GAA inh: 14%; aGlu spleen mod: 5%; GLA inh pH 4.5: 6; GAA glycogen mod: 22%; GLA spleen mod: 5%

What do the screens show for `CC1(C)OC2CCN3C(C(O)COS3(=O)=O)C2O1` (stereo unspecified)?
N370S GC: 4%; GAA glycogen mod: 6%[76.3 µM]

Results for CCOC(=O)c1cc2c(=O)n3ccccc3nc2n(C(C)C)c1=NC(=O)c1ccco1 ?
N370S GC: 26%; GAA inh: inconclusive; aGlu spleen mod: 25%; GLA inh pH 4.5: 19; GAA glycogen mod: 5%; GLA spleen mod: inconclusive

What do the screens show for `CCOc1ccc(NC(=O)CC2SC(=O)N(c3ccccc3)C2=O)cc1` (stereo unspecified)?
N370S GC: 2%; GAA inh: -6%; aGlu spleen mod: -3%; GLA inh pH 4.5: 1; GAA glycogen mod: 20µM*; GLA spleen mod: 10%

Results for CCc1ccc(NC(=S)Nc2cc(OC)c(NC(=O)C(C)C)cc2OC)cc1 ?
N370S GC: 3%; GAA inh: 2%; aGlu spleen mod: 2%; GLA inh pH 4.5: -2; GAA glycogen mod: 12µM*; GLA spleen mod: 8%

How did COc1ccc(Cn2c(C)nnc2-c2cnn(C)c2N)cc1 do in these assays?
N370S GC: 5%; GAA inh: 5%; aGlu spleen mod: inconclusive; GLA inh pH 4.5: 12; GAA glycogen mod: -1%; GLA spleen mod: 28µM*

How did CNC(=S)Nc1ccc(Br)cc1 do in these assays?
N370S GC: 6%; GAA inh: 5%; aGlu spleen mod: -1%; GLA inh pH 4.5: -16; GAA glycogen mod: -4%; GLA spleen mod: -4%

Results for Cc1ccc(-c2cnc(NCc3c(F)cccc3Cl)n2C)cc1 ?
GAA glycogen mod: 22µM*

What do the screens show for `CC1Sc2ccc(S(=O)(=O)CCC(=O)Nc3ccccc3Cl)cc2NC1=O` (stereo unspecified)?
N370S GC: inconclusive; GAA glycogen mod: -6%[76.3 µM]

Results for O=[N+]([O-])c1cc(-c2nnc(Nc3ccc(O)cc3)c3ccccc23)ccc1N1CCOCC1 ?
N370S GC: inconclusive; GAA inh: -4%; aGlu spleen mod: -1%; GLA inh pH 4.5: -4; GAA glycogen mod: 16µM*; GLA spleen mod: -3%

How did CO/N=C(\C)C(Cc1ccc(Cl)nc1)Cc1ccc(Cl)nc1 do in these assays?
N370S GC: -6%; GAA glycogen mod: 4%

How did COc1cc(/C=N/Nc2ccccc2)ccc1O do in these assays?
N370S GC: -8%; GAA glycogen mod: inconclusive

How did Nc1nc(CN2CCC(Cc3ccccc3)CC2)nc(Nc2ccccc2)n1 do in these assays?
N370S GC: -7%; GAA inh: -12%; aGlu spleen mod: 5%; GLA inh pH 4.5: -1; GAA glycogen mod: -2%; GLA spleen mod: 6%

How did O=C(Nc1cc(S(=O)(=O)N2CCOCC2)ccc1N1CCCC1)c1cc(=O)[nH]c2ccccc12 do in these assays?
N370S GC: 16%; aGlu spleen mod: 10µM*; GLA inh pH 4.5: 12; GAA glycogen mod: inconclusive; GLA spleen mod: -4%

What do the screens show for `CC(C)(C)c1ccc(C(=O)O/N=C(\N)c2ccccc2)cc1`?
N370S GC: inconclusive; GAA glycogen mod: -3%

How did CC(=O)/C(=N\Nc1ccc(C)cc1)N1CCOCC1 do in these assays?
N370S GC: -18%; GAA inh: -2%; aGlu spleen mod: 1%; GLA inh pH 4.5: -3; GAA glycogen mod: 12µM*; GLA spleen mod: 7%

What do the screens show for `Cc1ccc(NS(=O)(=O)c2ccc(N3CCN(c4ccc(O)cc4)CC3)c([N+](=O)[O-])c2)c(C)c1`?
N370S GC: 14µM*; GAA inh: -4%; aGlu spleen mod: 1%; GLA inh pH 4.5: -8; GAA glycogen mod: inconclusive; GLA spleen mod: 4%

Results for O=C(O)/C=C/C(=O)Nc1ccc(SC(F)(F)C(F)(F)C(F)(F)F)cc1 ?
N370S GC: -7%; GAA inh: -6%; aGlu spleen mod: 2%; GLA inh pH 4.5: 0; GAA glycogen mod: -6%; GLA spleen mod: 3%

Results for N#C/C(=C/c1cn(-c2ccccc2)nc1-c1cccc(OCc2ccc(F)cc2)c1)C(=O)NCCCn1ccnc1 ?
N370S GC: 16µM*; GAA inh: -7%; aGlu spleen mod: -15%; GLA inh pH 4.5: -9; GAA glycogen mod: 3%; GLA spleen mod: -12%

What do the screens show for `CC(=O)NNc1nc2ccccc2s1`?
N370S GC: 4%; GAA inh: 2%; aGlu spleen mod: -7%; GLA inh pH 4.5: 3; GAA glycogen mod: 8.9µM*; GLA spleen mod: -7%

Results for CN1/C(=N\O)c2cccc3cccc1c23 ?
N370S GC: -2%; GAA inh: 3%; aGlu spleen mod: 5%; GLA inh pH 4.5: 3; GAA glycogen mod: 35µM*; GLA spleen mod: 7%

How did Cc1ccc(C(C(=O)NC(C)(C)C)N(Cc2ccco2)C(=O)Cn2nnc(-c3cccs3)n2)cc1 (stereo unspecified) do in these assays?
N370S GC: 4%; GAA inh: -4%; aGlu spleen mod: 4%; GLA inh pH 4.5: -2; GAA glycogen mod: 6%; GLA spleen mod: 10%

How did S=C(NCc1ccncc1)Nc1ccc(Br)cc1 do in these assays?
N370S GC: 18µM*; GAA glycogen mod: -6%[76.3 µM]

How did O=C(Cn1cc(SCc2ccc(C(F)(F)F)cc2)c2ccccc21)N1CCOCC1 do in these assays?
GAA glycogen mod: -17%[76.3 µM]

How did COc1ccc(OC)c(N=C2C(=O)Nc3ccccc32)c1 do in these assays?
N370S GC: -1%; GAA inh: inconclusive; aGlu spleen mod: -2%; GLA inh pH 4.5: 0; GAA glycogen mod: 31µM*; GLA spleen mod: 3%

How did O=C1C(=O)N(CNc2cccnc2)c2ccccc21 do in these assays?
N370S GC: 4%; GAA inh: -2%; aGlu spleen mod: 4%; GLA inh pH 4.5: 3; GAA glycogen mod: -3%; GLA spleen mod: 2%

How did COc1cc(CNc2ccc3[nH]c(=O)[nH]c3c2)ccc1OCC(=O)NC(C)(C)C do in these assays?
N370S GC: -8%; GAA inh: -3%; aGlu spleen mod: -3%; GLA inh pH 4.5: -6; GAA glycogen mod: inconclusive; GLA spleen mod: -5%
